The results in this text go back to PubChem BioAssay (NCATS).

Inconclusive results are not listed. The source made the active and inactive calls. Unless noted, calls follow the shape of the dose curve; as a rule, active = well fitted curve in the direction sought with a large enough effect; inconclusive = small, poorly fitted or top-dose-only effect, or another doubt; inactive = no such curve, though single readings can be large; an effect the other way counts as inactive or inconclusive.

The nature of test [1]: qHTS Assay for Identification of Small Molecule Agonists for NFkB Signaling Pathway. (AID 624478).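 Also: compounds tested together with TNF alpha at its EC50 of 10 pM; 0% is about no effect.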 In a few lines:
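Activators were sought in reporter cells stimulated at the TNF alpha EC50 (10 pM final). Compound and cytokine were co-incubated 5 hours at 37 C before beta-lactamase substrate detection by dual-emission fluorescence.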
On the technique in general: qHTS replaces the single test concentration by a dilution series.

Test [2] is described as follows: Cell Proliferation Assay against the TMD8 Cell Line (AID 651645).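 Also: cells exposed to compound for 48 h before reading.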 To be noted: TMD8 DLBCL cell line proliferation/viability; at 46.1 µM (top of the series) unless noted. In a few lines:
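Cell viability of the ABC DLBCL line TMD8 is measured by CellTiter-Glo luminescence following a 48-hour incubation with compound. Percent activity uses DMSO as 100% and 9.2 uM bortezomib (final) as 0%.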

Test [3] can be described thus: Cell Proliferation Assay against the HBL1 Cell Line (AID 651646).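 Also: cells exposed to compound for 48 h before reading.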 To be noted: HBL1 DLBCL cells; at 46.1 µM (top of the series) unless noted. In a few lines: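 HBL1, 500 cells/well, RPMI no phenol red + 5% FBS; cpd pinned, 48 h 37C/5% CO2; CellTiter-Glo, 15 min RT, luminescence. % activity: DMSO = 100%, bortezomib 9.2 uM final = 0%.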
Test [4] concerns the target Glucagon-like peptide 1 receptor (Homo sapiens) (UniProt P43220). The test can be described thus: qHTS of GLP-1 Receptor Agonists: LOPAC Validation (AID 624148).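 Also: 0% is about no effect; higher luminescence signal means agonism.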 In a few lines:
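HEK293 cells stably co-expressing GLP-1R and a cAMP-responsive luciferase reporter, plated 12 hours before compound, then incubated 4-6 hr at 37 deg C. Luminescence read 12 min after detection reagent.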

Test [5] is described as follows: qHTS of Nrf2 Activators: LOPAC Validation (AID 624149). Also: 0% is about no effect. In a few lines: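 Cells (AREc32_Fluc) are plated at 1000 per well in OPTI-MEM containing 5% FBS and left overnight. Compounds are pinned in and incubated 24 hr at 37 deg C, and firefly luciferase is detected with Steady-Glo.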
A short description of test [6]: HTS Assay for Allosteric Antagonists of the Human D2 Dopamine Receptor: Hit Validation in HTRF (AID 624455).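 Also: stable D1 dopamine receptor cell line scored for blocking the D1 response; % is scaled to controls: 0 for no effect and ±100 for the full control effect.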 In a few lines: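 Inhibition of the D1-mediated response is measured by HTRF in cells that stably express the D1 dopamine receptor. Compounds reaching this step are hits from calcium-flux antagonism testing at EC80 dopamine in inducible Hek293 Trex D2 cells.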
For orientation: TR-FRET usually uses a lanthanide donor and a delayed reading to cut background.

Test [7] can be described thus: qHTS assay for small molecule activators of the p53 signaling pathway (AID 651743; active = well fitted activation curve with a large enough effect in the signal ratio, not every such curve was filed as active; the % refers to the signal ratio; also: % of control where 0% means no effect). Conditions: HCT-116 p53RE-bla, beta-lactamase FRET ratio, 16 h; activation: stronger effect = higher value. In a few lines:
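Following 16 hours of compound exposure at 37 C, HCT-116 cells bearing the p53RE-bla reporter were loaded with LiveBLAzer B/G FRET substrate for 2 hours at room temperature and fluorescence intensity was recorded.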

Test [8] in a line: qHTS assay for environmental chemicals that activate the Aryl hydrocarbon Receptor (AhR) signaling pathway (AID 651777). Also: % of control where 0% means no effect; nearly all actives have a fitted effect of over 15% in size. Conditions: 1A2-DRE human hepatoma cells, luciferase, 24 h; activation: stronger effect = higher value. In a few lines: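 Human hepatoma 1A2-DRE cells, stably carrying a dioxin response element and CYP1A2 promoter driving luciferase, were exposed to compounds for 24 hr at 37 C and 5% CO2. Luciferase signal was then read after 30 min One-Glo at room temperature.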

The target in test [9] is Peroxisome proliferator-activated receptor alpha (Homo sapiens) (UniProt Q07869). The test can be described thus: qHTS assay for small molecule agonists of the peroxisome proliferator-activated receptor alpha (PPARalpha) signaling pathway (AID 651778). Also: % of control where 0% means no effect. Conditions: PathHunter PPARalpha complementation, chemiluminescence, 6 h; max response: stronger effect = higher value. In a few lines: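 Enzyme-fragment complementation assay in which ligand-bound PPARalpha translocates and forms an active enzyme that generates chemiluminescence. Cells were plated overnight, exposed to compound for 6 hr at 37 C, and then given detection reagent for 60 min at room temperature.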

The target in test [10] is Tumor necrosis factor (Homo sapiens) (UniProt P01375). The test can be described thus: qHTS assay to identify small molecules that stimulate Tumor Necrosis Factor-alpha (TNF-alpha) secretion (AID 651757; active = well fitted curve in the direction sought with a large enough effect in the signal ratio; the % refers to the signal ratio; also: 0% is about no effect). In a few lines:
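Human monocytic THP-1 cells are plated, treated with compound and held at 37 C for 17 hrs. Labeled anti-TNF-alpha antibody mixture is then added; after 3 hr at room temperature, TR-FRET signal reports secreted TNF-alpha.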

Test [11] is described as follows: Cytotoxicity counterscreen for NFkB agonists and antagonists (AID 624476). Also: % is scaled to controls: 0 for no effect and ±100 for the full control effect. A general note: Counterscreens check selectivity or assay interference.
A short description of test [12]: qHTS Assay for Identification of Small Molecule Antagonists for NFkB Signaling Pathway. (AID 624479; calls by dose curve;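 also: pathway stimulated with TNF alpha; % is scaled to controls: 0 for no effect and ±100 for the full control effect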).
Test [13] in a line: Cell Proliferation Assay against the TMD8 Cell Line (Caspase readout at 16 hrs) (AID 651712). In a few lines:
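Caspase-Glo luminescence after 16 h compound exposure of TMD8 cells, 37 °C, 5% CO2. Medium: RPMI without phenol red, 5% FBS. Normalisation: DMSO = 0%, bortezomib 9.2 uM final = 100%.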

Test [14] is described as follows: Cell Proliferation Assay against the TMD8 Cell Line (Caspase readout at 8 hrs) (AID 651713).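 Also: 0% = DMSO and 100% = 9.2 µM bortezomib caspase signal.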 In a few lines: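 Caspase 3/7 activation in ABC DLBCL TMD8 cells is measured by luminescence after an 8 h compound exposure at 37C. Relative light units are scaled between DMSO (0%) and 9.2 uM final bortezomib (100%).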

Sequence of Glucagon-like peptide 1 receptor (Homo sapiens) (P43220 whole entry, looked up): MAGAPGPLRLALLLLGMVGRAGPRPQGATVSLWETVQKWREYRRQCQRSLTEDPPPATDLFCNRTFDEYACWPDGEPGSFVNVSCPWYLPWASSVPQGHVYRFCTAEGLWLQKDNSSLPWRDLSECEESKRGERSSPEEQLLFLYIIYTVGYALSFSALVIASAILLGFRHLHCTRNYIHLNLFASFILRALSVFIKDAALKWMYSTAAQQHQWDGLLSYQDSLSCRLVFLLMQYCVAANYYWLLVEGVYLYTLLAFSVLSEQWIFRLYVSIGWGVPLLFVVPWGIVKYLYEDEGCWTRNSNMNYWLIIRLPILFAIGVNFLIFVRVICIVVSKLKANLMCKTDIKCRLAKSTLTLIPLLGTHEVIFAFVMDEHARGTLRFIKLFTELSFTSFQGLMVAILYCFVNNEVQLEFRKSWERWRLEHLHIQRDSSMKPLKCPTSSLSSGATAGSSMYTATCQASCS
Sequence of Peroxisome proliferator-activated receptor alpha (Homo sapiens) (Q07869 whole entry, looked up, the tested form may be a part): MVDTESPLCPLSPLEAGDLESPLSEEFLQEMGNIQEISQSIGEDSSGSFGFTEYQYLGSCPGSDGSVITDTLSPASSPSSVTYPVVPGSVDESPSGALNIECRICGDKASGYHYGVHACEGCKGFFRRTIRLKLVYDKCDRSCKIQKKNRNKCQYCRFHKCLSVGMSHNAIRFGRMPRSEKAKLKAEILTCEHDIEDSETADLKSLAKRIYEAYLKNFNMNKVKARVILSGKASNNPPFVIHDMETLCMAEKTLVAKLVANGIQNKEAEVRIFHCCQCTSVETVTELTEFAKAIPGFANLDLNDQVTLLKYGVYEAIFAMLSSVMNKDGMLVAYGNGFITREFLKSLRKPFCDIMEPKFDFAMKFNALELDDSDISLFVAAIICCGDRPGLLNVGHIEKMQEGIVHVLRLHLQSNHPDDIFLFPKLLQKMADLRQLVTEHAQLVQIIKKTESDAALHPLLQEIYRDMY
Sequence of Tumor necrosis factor (Homo sapiens) (P01375 whole entry, looked up): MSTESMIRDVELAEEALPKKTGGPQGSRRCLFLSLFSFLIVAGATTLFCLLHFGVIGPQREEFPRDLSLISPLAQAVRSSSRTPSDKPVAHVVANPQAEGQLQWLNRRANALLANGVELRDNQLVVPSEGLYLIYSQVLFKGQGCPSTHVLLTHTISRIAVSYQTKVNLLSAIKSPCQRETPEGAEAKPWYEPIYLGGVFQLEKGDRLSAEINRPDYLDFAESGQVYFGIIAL

For `CC1(CN2CCC(n3c(=O)[nH]c4ccccc43)CC2)OCc2ccccc2-n2cccc21` (centres undefined), the call in [1] was inactive. Moreover, the viability (% of control) in test [2] amounted to 12.7%. Moreover, the viability, percent of control in test [3] was 6.74%.
`Nc1c2c(nc3ccccc13)CCCC2`: the Potency entry in test [4] and in test [6] was “inactive” in each case. Moreover, the compound was classed as inactive in test [5]. The figures for the activation in test [7] and in test [8] were 1% (inactive) and 11.6% (inactive), respectively. Also, in test [9], the max response is -6.35% (inactive).
On to `O=c1[nH]cc(F)c(=O)[nH]1`, for which the Potency entry in [4] and in test [6] was “inactive” throughout. Besides, the outcome in [5] and in [10] was inactive. Further, in test [8], the activation was -0.168% (inactive). The max response in [9] is -2.48% (inactive).
Regarding `O=C(C1CCCCC1)N1CC(=O)N2CCc3ccccc3C2C1` (centres undefined), the Potency result in test [4] and in test [6] was “inactive” in each case.
For the compound `CN(C)C(=N)N=C(N)N`, the Potency entry in test [11], in test [12], in test [13] and in test [14] was “inactive” throughout. Moreover, the result in [1] was inactive. In [2], the viability (% of control) amounted to 131%. Also, the viability, percent of control in test [3] amounted to 125%.
